Results: PubChem BioAssay (EPA / NIEHS)
Active and inactive are the calls of the source. The calls were made as follows: active = hit-call score of the fitted dose curve at least 0.9, where 1 is the maximum; inactive = score below 0.9.

Key:
[1] = ATG_NFI_CIS: Attagene CIS-FACTORIAL HepG2 Assay for human Nuclear Factor I (NFI) (AID 2282989); settings: HepG2 cis-regulatory reporter, NFI response element transcription; actives raise or lower the signal
Summary of the method: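 Endogenous TF activity in HepG2 cells transiently transfected with cis-element-driven multiplexed reporter units, read 24 h after dosing. Reporter mRNA quantified by RT-PCR, 6-FAM labelling, HpaI digestion and capillary electrophoresis; bidirectional fit versus DMSO.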

[2] = biological target: Myc proto-oncogene protein (Homo sapiens) (UniProt P01106); test: ATG_Myc_CIS: Attagene CIS-FACTORIAL HepG2 Assay for human Myelocytomatosis (Myc) Proto-Oncogene Transcription Factor (AID 2282990); settings: HepG2, Attagene cis-reporter transcription factor activity; actives raise or lower the signal
Sequence of Myc proto-oncogene protein (Homo sapiens) (P01106 whole entry, looked up): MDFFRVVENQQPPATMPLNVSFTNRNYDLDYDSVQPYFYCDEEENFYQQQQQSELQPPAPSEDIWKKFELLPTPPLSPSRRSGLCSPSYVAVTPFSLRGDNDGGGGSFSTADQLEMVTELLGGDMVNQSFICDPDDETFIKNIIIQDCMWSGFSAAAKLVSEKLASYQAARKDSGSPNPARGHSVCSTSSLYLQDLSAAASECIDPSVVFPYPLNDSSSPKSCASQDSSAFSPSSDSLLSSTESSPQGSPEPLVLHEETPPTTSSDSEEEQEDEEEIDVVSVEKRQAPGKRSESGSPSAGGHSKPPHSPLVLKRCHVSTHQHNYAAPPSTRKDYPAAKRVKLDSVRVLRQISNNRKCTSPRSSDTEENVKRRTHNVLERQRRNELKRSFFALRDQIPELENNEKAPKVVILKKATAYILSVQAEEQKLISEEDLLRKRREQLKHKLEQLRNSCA
Summary of the method: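 HepG2 cells transiently transfected with multiple cis-promoter-driven reporter transcription units, so endogenous TF activity is read. After 24 h compound exposure, reporter mRNA was quantified by RT-PCR, 6-FAM labelling, HpaI digestion and capillary electrophoresis; bidirectional fit versus DMSO.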

[3] = ATG_NF_kB_CIS: Attagene CIS-FACTORIAL HepG2 Assay for human Nuclear Factor Kappa B (NF-kB) (AID 2282991); settings: HepG2 Attagene cis-factorial NF-kB reporter mRNA; actives raise or lower the signal
Summary of the method: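 Fluorescence of labelled RT-PCR products separated by capillary electrophoresis gives reporter mRNA levels from transfected HepG2 cells exposed 24 h; values are fitted in both directions relative to DMSO.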

[4] = ATG_NRF2_ARE_CIS: Attagene CIS-FACTORIAL HepG2 Assay for human Nuclear Factor Erythroid 2 Related Factor 2 (NFR2) response to Antioxidant Response Elements (ARE) (AID 2282992); settings: HepG2 Attagene ARE/NRF2 reporter, transcription factor activity; actives raise or lower the signal
Summary of the method: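 Fluorescence intensity of reporter-specific cDNA fragments, separated by capillary electrophoresis, reflects mRNA induction in transfected HepG2 cells at 24 h. Activity is fitted bidirectionally, DMSO serving as baseline.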

[5] = ATG_Oct_MLP_CIS: Attagene CIS-FACTORIAL HepG2 Assay for human Octamer-Binding Transcription Factor (Oct) (AID 2282993); settings: HepG2 Attagene cis-factorial Oct reporter, mRNA; actives raise or lower the signal
Summary of the method: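 HepG2 cells transiently transfected with cis-element-driven reporter transcription units (endogenous TF activity); 24 h compound exposure. Reporter mRNA quantified by RT-PCR, 6-FAM labelling, HpaI digestion and capillary electrophoresis; bidirectional fit versus DMSO baseline.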

[6] = biological target: Cellular tumor antigen p53 (Homo sapiens) (UniProt P04637); test: ATG_p53_CIS: Attagene CIS-FACTORIAL HepG2 Assay for human p53 Transcription Factor (AID 2282994); settings: HepG2 p53 cis-element reporter, Attagene mRNA; actives raise or lower the signal
Sequence of Cellular tumor antigen p53 (Homo sapiens) (P04637 whole entry, looked up): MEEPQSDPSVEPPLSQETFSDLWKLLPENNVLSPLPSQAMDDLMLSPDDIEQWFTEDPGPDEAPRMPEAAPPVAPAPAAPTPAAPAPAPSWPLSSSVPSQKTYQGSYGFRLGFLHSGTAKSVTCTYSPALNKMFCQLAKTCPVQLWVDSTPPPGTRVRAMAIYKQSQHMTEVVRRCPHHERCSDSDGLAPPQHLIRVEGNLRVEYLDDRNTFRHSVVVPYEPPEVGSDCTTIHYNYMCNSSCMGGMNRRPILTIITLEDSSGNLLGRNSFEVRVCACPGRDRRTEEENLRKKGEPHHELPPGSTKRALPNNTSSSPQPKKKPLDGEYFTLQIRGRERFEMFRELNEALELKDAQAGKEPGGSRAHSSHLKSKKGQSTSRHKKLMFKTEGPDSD
Summary of the method: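 Transiently transfected HepG2 (multiple cis reporter transcription units); exposure 24 h; reporter RNA via RT-PCR, 6-FAM extension, 2 h HpaI digest at 37 C, CE detection; DMSO baseline.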

| Structure (SMILES) | outcome [1] | outcome [2] | AC50 [3] | AC50 [4] | AC50 [5] | outcome [3] | outcome [4] | outcome [5] | outcome [6] | AC50 [1] | AC50 [6] |
| --- | --- | --- | --- | --- | --- | --- | --- | --- | --- | --- | --- |
| O=c1cc(-c2ccccc2)oc2ccccc12 | inactive | inactive | 82.3 µM (active) | 4.03 µM (active) | 52.4 µM (active) | – | – | – | – | – | – |
| CCCCCC(C)O (stereo unspecified) | inactive | inactive | – | – | – | inactive | inactive | inactive | – | – | – |
| Cc1cc(=O)n(-c2ccccc2)n1C | inactive | inactive | – | – | – | inactive | inactive | inactive | inactive | – | – |
| O=C(O)CCCC[C@@H]1SC[C@@H]2NC(=O)N[C@@H]21 | inactive | inactive | – | – | – | inactive | inactive | inactive | – | – | – |
| CC(=O)Nc1nnc(S(N)(=O)=O)s1 | inactive | inactive | – | – | – | inactive | inactive | inactive | inactive | – | – |
| C=CC(=O)NC(C)(C)CS(=O)(=O)O | inactive | inactive | – | – | – | inactive | inactive | inactive | inactive | – | – |
| CCCCCCCCCCOS(=O)(=O)O | inactive | inactive | – | 99.5 µM (active) | – | inactive | – | inactive | inactive | – | – |
| CC(=O)OCc1ccco1 | inactive | inactive | – | 45.3 µM (active) | – | inactive | – | inactive | – | – | – |
| FC(F)(F)C(=NOCC1OCCO1)c1ccc(Cl)cc1 | inactive | inactive | – | – | – | inactive | inactive | inactive | inactive | – | – |
| CCCCCCCCCCOC(C)=O | inactive | inactive | – | – | – | inactive | inactive | inactive | inactive | – | – |
| CC(C)(Oc1ccc(C2CC2(Cl)Cl)cc1)C(=O)O (stereo unspecified) | inactive | inactive | – | – | – | inactive | inactive | inactive | inactive | – | – |
| CCC(=O)Oc1ccc(/C(CC)=C(\CC)c2ccc(OC(=O)CC)cc2)cc1 | – | inactive | 33.7 µM (active) | – | – | – | inactive | inactive | – | 25.2 µM (active) | 27.9 µM (active) |
| CC(C)(C)C(=O)C=Cc1ccc(Cl)cc1 | – | inactive | – | – | 26.3 µM (active) | inactive | inactive | – | – | 48.8 µM (active) | 59 µM (active) |
| CCCCCCCCCCC=CC#N | inactive | inactive | – | 114 µM (active) | – | inactive | – | inactive | inactive | – | – |
| CCCCCC/C=C\CCCCCCCC(=O)O | inactive | inactive | – | 26.5 µM (active) | – | inactive | – | inactive | inactive | – | – |
| CCC(C)C=O (stereo unspecified) | inactive | inactive | – | – | – | inactive | inactive | inactive | inactive | – | – |
| C[C@]12C=CC(=O)C=C1CC[C@@H]1[C@@H]2[C@@H](O)C[C@@]2(C)[C@H]1CC[C@]2(O)C(=O)CO | inactive | inactive | – | – | – | inactive | inactive | inactive | inactive | – | – |
| O=C(OCC1CCC2OC2C1)C1CCC2OC2C1 (stereo unspecified) | inactive | inactive | – | – | – | inactive | inactive | inactive | inactive | – | – |
| CCCCCCC1(C)CCC(=O)O1 (stereo unspecified) | inactive | inactive | – | – | – | inactive | inactive | inactive | inactive | – | – |
| CC(C)(C)c1ccc(OC(=O)c2ccccc2O)cc1 | inactive | inactive | – | – | – | inactive | inactive | inactive | inactive | – | – |
| C=C(C)C(=O)OCC(C)C | inactive | inactive | – | – | – | inactive | inactive | inactive | inactive | – | – |
| Nc1ncn([C@@H]2O[C@H](CO)[C@@H](O)[C@H]2O)c(=O)n1 | inactive | inactive | – | – | 8.32 µM (active) | inactive | inactive | – | – | – | 2.1 µM (active) |
| C=CC(=O)OCCOC1C2CCC1C1CC=CC12 (stereo unspecified) | inactive | inactive | – | – | – | inactive | inactive | inactive | inactive | – | – |
| CCc1ccc2c(c1)C(=O)c1ccccc1C2=O | inactive | inactive | – | 14.5 µM (active) | – | inactive | – | inactive | inactive | – | – |
| C=C(C)c1cccc(C(C)(C)N=C=O)c1 | inactive | inactive | – | – | – | inactive | inactive | inactive | inactive | – | – |
| CC/C=C\CCOC(=O)CCCCC | inactive | inactive | – | – | – | inactive | inactive | inactive | inactive | – | – |
| CC1(C)O[C@@H]2C[C@H]3[C@@H]4C[C@H](F)C5=CC(=O)CC[C@]5(C)[C@H]4[C@@H](O)C[C@]3(C)[C@]2(C(=O)CO)O1 | inactive | inactive | – | – | – | inactive | inactive | inactive | inactive | – | – |
| CN(C)c1ccc(N=Nc2ccccc2C(=O)O)cc1 | inactive | inactive | – | 4.76 µM (active) | 23.3 µM (active) | inactive | – | – | – | – | 66.4 µM (active) |
| NC(=O)NNC(N)=O | inactive | inactive | – | – | – | inactive | inactive | inactive | inactive | – | – |
| COc1ccc(-c2coc3cc(O)ccc3c2=O)cc1 | inactive | inactive | – | – | – | inactive | inactive | inactive | inactive | – | – |
